Potency, activity, negative = cell killing and outcome data for six compounds are collected here from PubChem BioAssay (NCATS).

The subject of assay [1] is MCC-13. Kind of assay: qHTS assay to identify novel small-molecules to repurpose for Merkel cell carcinoma treatment (AID 1296009). Further: nearly all actives have a fitted effect of over 60% in size. The settings on record: MCC and control cell lines, CellTiter-Glo viability, 72 h; series mostly up to 46 µM. The method in brief: (§1)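 Cells were treated for 72 hr at 37 degree celsius with compounds in 8- or 11-point dose response. Viability was read by CellTiter-Glo luminescence, normalized to no-cell (cytotoxicity) and DMSO controls.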

Assay [2] has as its system MCC-26. The assay is described as above. The conditions noted are these: MCC and control cell lines, CellTiter-Glo viability, 72 h; series mostly up to 46 µM. The method in brief: as §1
Assay [3] relates to MKL-1. The assay is described as above. The conditions noted are these: MCC and control cell lines, CellTiter-Glo viability, 72 h; series mostly up to 46 µM. The method, boiled down:
as §1

Assay [4] relates to MKL-2. The assay is described as above. The settings on record: MCC and control cell lines, CellTiter-Glo viability, 72 h; series mostly up to 46 µM. The method in brief: as §1
Assay [5] has as its system UISO. The assay is described as above. The conditions noted are these: MCC and control cell lines, CellTiter-Glo viability, 72 h; series mostly up to 46 µM. The method, boiled down:
as §1

Assay [6] relates to WaGa. The assay is described as above. The settings on record: MCC and control cell lines, CellTiter-Glo viability, 72 h; series mostly up to 46 µM. The method in brief: as §1
Assay [7] concerns C33A. Kind of assay: Primary qHTS to identify gynecologic anti-cancer compounds using libraries of approved drugs and bioactive compounds (AID 1345084). Further: nearly all actives have a fitted effect of over 55% in size. Further: potency means the concentration at half of the fitted maximal effect. The settings on record: Gynecologic cancer cell panel viability, ATPlite luminescence, 48 h; series mostly up to 57.5 µM. The method, boiled down: (§2)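 48 h compound exposure at 37 C, 5% CO2; five-point qHTS. ATPlite luminescence readout of cell ATP.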

For assay [8], the system named is CAOV3. The assay is described as above. The settings on record: Gynecologic cancer cell panel viability, ATPlite luminescence, 48 h; series mostly up to 57.5 µM. The method in brief:
as §2

Assay [9] concerns CASKI. Described as above. The conditions noted are these: Gynecologic cancer cell panel viability, ATPlite luminescence, 48 h; series mostly up to 57.5 µM. The method, boiled down:
as §2

In assay [10] the test system is Es-2. The assay is described as above. The settings on record: Gynecologic cancer cell panel viability, ATPlite luminescence, 48 h; series mostly up to 57.5 µM. The method, boiled down:
as §2

The test system of assay [11] is Hek293T. The assay is described as above. The settings on record: Gynecologic cancer cell panel viability, ATPlite luminescence, 48 h, control line for the selectivity index; series mostly up to 57.5 µM. The method in brief: as §2
Assay [12] concerns JEG-3. The assay is described as above. The settings on record: Gynecologic cancer cell panel viability, ATPlite luminescence, 48 h; series mostly up to 57.5 µM. The method in brief: as §2
The subject of assay [13] is OV90. The assay is described as above. The settings on record: Gynecologic cancer cell panel viability, ATPlite luminescence, 48 h; series mostly up to 57.5 µM. The method, boiled down: as §2
Assay [14] relates to PA-1. Described as above. The conditions noted are these: Gynecologic cancer cell panel viability, ATPlite luminescence, 48 h; series mostly up to 57.5 µM. The method in brief: as §2
Assay [15] deals with SKOV3. The description is as above. The settings on record: Gynecologic cancer cell panel viability, ATPlite luminescence, 48 h; series mostly up to 57.5 µM. The method, boiled down: as §2
Assay [16] has as its system Tov-21-G. Described as above. The settings on record: Gynecologic cancer cell panel viability, ATPlite luminescence, 48 h; series mostly up to 57.5 µM. The method, boiled down:
as §2

Assay [17] concerns Tov112D. The assay is described as above. The conditions noted are these: Gynecologic cancer cell panel viability, ATPlite luminescence, 48 h; series mostly up to 57.5 µM. The method, boiled down:
as §2

The nature of assay [18]: Drug repurposing screens with cells derived from glioblastoma tumor samples (AID 1345199). Further: nearly all actives have a fitted effect of over 40% in size. Further: potency means the concentration at half of the fitted maximal effect. The settings on record: GBM patient neurospheres viability, ATP luminescence, 48 h. The method in brief:
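Four patient lines of CD133+ GBM neurospheres were screened at several concentrations; hits were retested in those lines plus three slower-growing GBM lines, using 48-hour treatment and ATP-based viability.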

Assay [19] relates to NIH3T3. Description: qHTS assay to identify novel small-molecules to repurpose for Merkel cell carcinoma treatment (AID 1296009). Further: nearly all actives have a fitted effect of over 60% in size. The settings on record: MCC and control cell lines, CellTiter-Glo viability, 72 h; at 44.8 µM (top of the series) unless noted. The method, boiled down: as §1
For assay [20], the system named is HeLa. Kind of assay: Primary qHTS to identify gynecologic anti-cancer compounds using libraries of approved drugs and bioactive compounds (AID 1345084). Further: nearly all actives have a fitted effect of over 55% in size. Further: potency means the concentration at half of the fitted maximal effect. The settings on record: Gynecologic cancer cell panel viability, ATPlite luminescence, 48 h; series mostly up to 57.5 µM. The method, boiled down: as §2
[21] abbreviates: at 45.9 µM (top of the series), tumour line B.
The mark [22] stands for this setting: at 45.9 µM (top of the series), tumour line D.
Where [23] appears, read: at 46.1 µM (top of the series), tumour line C.
Where [24] appears, read: at 46 µM (top of the series), tumour line A.

Records with an inconclusive call do not appear. A structure can be active in one record and inactive in another. Activity calls are given as the source filed them. The call rests on the fitted dose curve; in most records, active means well fitted curve in the direction sought with a large enough effect; inconclusive means small, poorly fitted or top-dose-only effect, or another doubt; inactive means no such curve, though single readings can be large; an effect the other way counts as inactive or inconclusive.
On the % scale 0 is the no-effect control and ±100 the full control effect.

In the case of `CCn1ccnc1CC1COc2ccccc2O1` (configuration not stated), the Potency result in [1], in [2], in assay [3], in assay [4], in assay [5] and in assay [6] was “inactive” throughout. Further, the Potency result in assay [7], in assay [8], in assay [9], in assay [10], in assay [11] and in assay [12] was “inactive” in each case. The Potency result in assay [13], in assay [14], in assay [15], in [16] and in assay [17] was “inactive” throughout. Besides, the values for the activity, negative = cell killing in [18] (setting [21]), in assay [18] (setting [22]) and in assay [18] (setting [23]) were -17.6% (inactive), -4.46% (inactive) and -8.32% (inactive), respectively.
Turning to `O=C(O)CN(CCN(CC(=O)O)CC(=O)O)CCN(CC(=O)O)CC(=O)O`, the Potency result in [1], in [2], in assay [3], in assay [4], in assay [5] and in assay [6] was “inactive” throughout. Moreover, the Potency result in assay [7], in [8], in assay [9], in [10], in assay [11] and in assay [12] was “inactive” throughout. Besides, the Potency result in [13], in [14], in [15], in assay [16] and in assay [17] was “inactive” each time. The activity, negative = cell killing in assay [18] (setting [21]) is -4.92% (inactive); in assay [18] (setting [22]), -0.113% (inactive); in assay [18] (setting [23]), -9.95% (inactive).
As for `CCn1cc(C(=O)O)c(=O)c2cc3c(cc21)OCO3`, the Potency entry in assay [1], in assay [2], in assay [3], in assay [4], in [5] and in assay [6] was “inactive” in each case. Further, the Potency result in assay [7], in assay [8], in assay [9], in assay [10], in [11] and in assay [12] was “inactive” each time. Further, the Potency result in assay [13], in assay [14], in assay [15], in [16] and in [17] was “inactive” in each case. The activity, negative = cell killing in assay [18] (setting [21]) was -1.33% (inactive); in assay [18] (setting [22]), -1.7% (inactive); in assay [18] (setting [24]), -12.9% (inactive); in [18] (setting [23]) it was -10% (inactive).
With `CCN(Cc1ccncc1)C(=O)C(CO)c1ccccc1` (configuration not stated), the Potency entry in assay [1], in assay [2], in assay [4], in [5], in assay [6] and in assay [7] was “inactive” throughout. For the same compound, the Potency entry in assay [8], in assay [9], in assay [10], in [11], in [12] and in assay [13] was “inactive” in each case. Further, the Potency entry in assay [14], in [15], in assay [16] and in [17] was “inactive” throughout. Also, the activity, negative = cell killing in assay [18] (setting [21]) was -2.8% (inactive); in [18] (setting [22]), -5.82% (inactive); in assay [18] (setting [24]), -16.9% (inactive); in [18] (setting [23]) it was 1.27% (inactive).
For `NC(=Nc1ccccc1)Nc1ccccc1`, the Potency entry in assay [1], in assay [2], in assay [4], in assay [5], in assay [6] and in [7] was “inactive” throughout. In addition, the Potency entry in [8], in assay [9], in assay [10], in [20], in assay [11] and in assay [12] was “inactive” in each case. Also, the Potency entry in assay [14], in assay [15], in [16] and in [17] was “inactive” throughout. Moreover, the outcome in assay [19] was “inactive [at 92 µM]”. The Potency in assay [13] is 14.1 µM (active) and inactive; in assay [18] (tumour line A), 25.1 µM (active). Moreover, the activity, negative = cell killing is -2.03% (inactive) in assay [18] (setting [21]); -11.9% (inactive) in [18] (setting [22]); 5.57% (inactive) in assay [18] (setting [23]); -24.2% (inactive) in [18] (at 91.6 µM (top of the series), tumour line B); -23% (inactive) in assay [18] (at 91.6 µM (top of the series), tumour line D); 19% (inactive) in assay [18] (at 99.2 µM (top of the series), tumour line C).
In the case of `CC(C(=O)O)c1ccc(CC2CCCC2=O)cc1` (configuration not stated), the Potency result in assay [1], in [2], in assay [4], in assay [5], in [6] and in assay [7] was “inactive” in each case. Moreover, the Potency result in assay [8], in assay [9], in assay [10], in [20], in [11] and in assay [12] was “inactive” throughout. The Potency entry in assay [13], in [14], in [15], in assay [16] and in assay [17] was “inactive” in each case. Moreover, the activity, negative = cell killing in [18] (setting [21]) was -3.22% (inactive); in assay [18] (setting [22]), 4.21% (inactive); in [18] (setting [24]), -18.9% (inactive); in assay [18] (setting [23]), -19.4% (inactive).
